Experimental data from the supplement of paper PMC13380429.

Columns and labels:
[1] = tested on: Vero E6 infected with SARS-CoV-2; experiment: morphology score (similarity to uninfected cells); higher = more like uninfected cells; conditions: 24 h
[2] = tested on: Vero E6 infected with SARS-CoV-2; experiment: SARS-CoV-2 infection rate relative to infected DMSO; higher = more infection, active = 60 or less; conditions: 24 h

SMILES | morphology score [1] | SARS-CoV-2 infection rate [2]
COc1cccc(Nc2ncnn3ccc(CN4CC[C@@H](N)[C@H](O)C4)c23)c1 (0.833333 µM) | -0.24 | 112% (inactive)
NC(=S)N/N=C/c1ccncc1 [perchlozone] (10 µM) | -0.0589 | 114% (inactive)
Oc1ccc(C2(c3ccccc3F)CCC(F)(F)CC2)cc1 (10 µM) | 0.0902 | 93% (inactive)
O=C(Oc1ccc([N+](=O)[O-])cc1)N1CCC(C(O)(c2ccc3c(c2)OCO3)c2ccc3c(c2)OCO3)CC1 (10 µM) | 0.0091 | 103% (inactive)
CCCc1nc(C(C)(C)O)c(C(=O)O)n1Cc1ccc(-c2ccccc2-c2nnn[nH]2)cc1 [olmesartan] (10 µM) | 0.0191 | 102% (inactive)
Cc1ccc(/C=N/NC(=O)c2ccccc2Oc2ccccc2)o1 (10 µM) | 0.268 | 82.5% (inactive)
CC(ONC(=O)c1cc(C(F)(F)F)cc(C(F)(F)F)c1)C(=O)Nc1ccc(Cl)cc1 (configuration not stated) (10 µM) | 0.227 | 89.5% (inactive)
CCN(CC)CCN(Cc1ccc(-c2ccc(C(F)(F)F)cc2)cc1)C(=O)Cn1c(SCc2ccc(F)cc2)nc(=O)c2c1CCC2 [darapladib] (0.833333 µM) | -0.0453 | 106% (inactive)
O=C(c1ccccc1)c1ccc2n1CCC2C(=O)O (configuration not stated) [ketorolac] (10 µM) | 0.000781 | 107% (inactive)
CC(C(=O)O)c1cccc(Oc2ccccc2)c1 (configuration not stated) [fenoprofen] (10 µM) | 0.0202 | 108% (inactive)
N#Cc1ccc(-c2ccc(S(=O)(=O)Nc3cccc(N)n3)cc2)cc1 (10 µM) | -0.0328 | 120% (inactive)
